Screening results deposited in PubChem BioAssay by National Center for Advancing Translational Sciences (NCATS).
ERK AVP block: vasopressin-driven ERK pathway inhibition; AID 995; 72,000 compounds, 0.99% hits; Potency, µM (series often up to 57.5 µM), hits mostly inhibitors; HEK293-V1b, vasopressin-stimulated pERK AlphaScreen; note: nearly all actives have a fitted effect of over 55% in size
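qHTS, compounds titrated on V1b-expressing HEK293 cells. Preincubation 30 min at 37C, vasopressin 25 nM for 5 min, lysis 10 min, bead incubation 5 hr at room temperature.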
Imprint erasure: induces erasure of genomic imprints in mouse ES cells | mouse ES Peg3-LacZ reporter, beta-gal luminescence, 40 h | Potency, µM (doses to about 60.7 µM), actives largely listed as activators | 110,000 compounds, 0.02% hits | AID 1948
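Readout: BetaGlo luminescence (5 min, room temp) for LacZ from the normally silent maternal Peg3 allele in female Peg3LacZ-Neo ES cells. Cells 300/well, 40 h, 37C, 5% CO2. Data normalized per plate to negative controls.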
IkB sig inh: suppresses IkB signaling in ABC-DLBCL reporter cells; ABC-DLBCL IkBa-CBG/CBR dual luciferase ratio, 4 h; response scale: scaled: untreated 0%, proteasome inhibitor 100%; Potency, µM (highest dose often 57.1 µM); 110,000 compounds, 0.04% hits; active = well fitted curve in the direction sought with a large enough effect in the signal ratio, not every such curve was filed as active; inconclusive = small, poorly fitted or top-dose-only effect, or a change in a side signal; the % refers to the signal ratio;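 note: the direction sought is a rising ratio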
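In this assay, an IκBα–CBG68 fusion accumulates when IKK-driven degradation is blocked; native CBR normalizes for cell number. OCI-Ly3 cells were treated 4 h with compound and doxycycline, then green and red light read after Chroma-Glo addition.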
CRE Fsk mod: modulators of forskolin-stimulated CRE signaling in CHO cells; AID 662; Potency, µM (series often up to 38.2 µM), usual class: activators; CHO CRE-bla reporter (cAMP response element driving beta-lactamase), forskolin EC10, beta-lactamase ratio; 71,000 compounds, 2.5% hits; active = well fitted activation curve with a large enough effect in the signal ratio, with a control signal flat, not every such curve was filed as active; inconclusive = small, poorly fitted or top-dose-only effect, or effect the other way, or a change in a side signal; the % refers to the signal ratio
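Forskolin analogue NKH 477 at EC10 stimulated CRE-driven beta-lactamase in CHO cells alongside compound dilution series. Beta-lactamase was measured with CCF4, excitation 405 nm, emission ratio 460/530 nm.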
Large screens that a line does not name were inactive. The sample as a whole holds a higher share of hits than the screen did. Unless noted, calls come from the whole dose curve; as a rule, active = well fitted curve in the direction sought with a large enough effect; inconclusive = small, poorly fitted or top-dose-only effect, or another doubt; inactive = no such curve, though single readings can be large; an effect the other way counts as inactive or inconclusive.

COc1ccccc1Cn1c(-c2ccco2)nc2nc3ccccc3nc21	none
CC(=O)NCCNc1nc(-c2cccnc2)nc2ccccc12	Imprint erasure inconclusive, CRE Fsk mod 7.9µM
c1ccc(Nc2cc(-c3ccccc3)nc3ncnn23)cc1	ERK AVP block inconclusive, CRE Fsk mod 10µM
CN(C)c1ccc(-c2cncnc2-n2ccnc2)cc1	ERK AVP block 15.8µM, Imprint erasure inconclusive
Cc1cc2ccccc2n1CCNC(=O)C(C)C	CRE Fsk mod 12.6µM (no result: ERK AVP block)
COc1ccc(-c2oc3ncn(CCN4CCOCC4)c(=N)c3c2-c2ccc(OC)cc2)cc1	ERK AVP block inconclusive, IkB sig inh inconclusive, CRE Fsk mod 0.251µM
COCCCn1c(-c2ccc(OC)cc2)nc2nc3ccccc3nc21	none
Cc1cccc(C2=N[C@@H](CC(C)C)CO2)c1	none (no result: ERK AVP block, IkB sig inh, CRE Fsk mod)
COc1cccc(N(C(=O)c2cccs2)c2nc3ccccc3s2)c1	CRE Fsk mod 3.16µM
COc1ccccc1-c1noc(-c2cc(OC)c(OC)c(OC)c2)n1	CRE Fsk mod 6.31µM
COc1ccccc1N1CCN(S(=O)(=O)c2ccccc2)CC1	none
O=C(Nc1nc(-c2ccc(S(=O)(=O)N3CCCCCC3)cc2)cs1)c1cccs1	ERK AVP block inconclusive, IkB sig inh inconclusive
O=S(=O)(O)c1ccc2c(N=Nc3c(O)ccc4ccccc34)cccc2c1	none
COc1ccc(-c2nc(-c3ccccc3)c(-c3ccc(O)cc3)[nH]2)cc1	IkB sig inh inconclusive (no result: ERK AVP block, CRE Fsk mod)
OC[C@@H]1O[C@H](O)[C@@H](Cl)[C@H](O)[C@@H]1O	none (no result: Imprint erasure)
COc1ccc2c(c1)[N+](=O)C(/C(C)=N/NC(N)=S)=C(C)[N+]2=O	none (no result: ERK AVP block, IkB sig inh, CRE Fsk mod)
Nc1nc(CN2CCN(c3ccccn3)CC2)nc(Nc2ccc(Cl)cc2)n1	ERK AVP block 32µM, IkB sig inh inconclusive
COc1ccc(CNc2nc(-c3cccnc3)nn2C(=O)c2ccco2)cc1	none
CC(C)(C)N1C(=O)[C@H]2[C@H]3[C@H](O)[C@H](O)C/C(=N/OC[C@@H](O)COCc4ccco4)[C@H]3CC[C@@H]2C1=O	none (no result: Imprint erasure, IkB sig inh, CRE Fsk mod)
CCCCCCSC1=C(C#N)C(c2ccc(O)cc2)CC(=O)N1 (stereo not drawn)	ERK AVP block 15.8µM, IkB sig inh inconclusive
Cc1noc(C)c1-c1nc(NCc2cccs2)c2ccccc2n1	ERK AVP block inconclusive, CRE Fsk mod inconclusive
C=C1CC[C@@H]2O[C@]2(C)CC[C@@H]2[C@H]1CC2(C)C	CRE Fsk mod inconclusive (no result: ERK AVP block, Imprint erasure)
CCCCCCCCCCCCCCCCCCOC[C@@H](COP(=O)([O-])OCC[N+](C)(C)C)OC	none (no result: Imprint erasure)
CCOc1cc(-c2nc(-c3cc(OC)c(OC)c(OC)c3)no2)cc(OCC)c1OCC	none
COc1ccc(CNc2nc(-c3cccnc3)nn2C(=O)c2cccs2)cc1	CRE Fsk mod 5.01µM
CCCCCn1c(-c2ccco2)nc2nc3ccccc3nc21	IkB sig inh inconclusive, CRE Fsk mod 12.6µM
OCCn1c(CSc2nnc(-c3ccco3)n2-c2ccccc2)nc2ccc(Cl)cc21	IkB sig inh inconclusive, CRE Fsk mod 0.2µM
N#Cc1c(N)nc(SCC(=O)OCc2ccccc2)c(C#N)c1-c1ccco1	IkB sig inh inconclusive, CRE Fsk mod 13µM
Cc1cccc(-n2c(N)c(C(=O)NCCN3CCOCC3)c3nc4ccccc4nc32)c1	CRE Fsk mod 10µM
COc1cccc(-c2nc(-c3ccccn3)no2)c1OC	CRE Fsk mod inconclusive
COc1cc(C(c2sc3nc(C)nn3c2O)N2CC(C)OC(C)C2)cc(OC)c1OC (stereo not drawn)	IkB sig inh inconclusive, CRE Fsk mod 13µM (no result: ERK AVP block)
COC(=O)c1[nH]c2cc(OC)c(OC)cc2c1NC(=O)CN1CCN(Cc2ccccc2)CC1	ERK AVP block 10µM, CRE Fsk mod 10µM
CCCC(c1nnnn1Cc1ccc(F)cc1)N1CCN(C2CCCCC2)CC1 (stereo not drawn)	ERK AVP block 32µM
COc1cc(/C=C/C(=O)N2CCCCC2=O)cc(OC)c1OC	none (no result: IkB sig inh, CRE Fsk mod)
C=C[C@@]1(C)CC(=O)[C@@]2(O)[C@@]3(C)[C@H](O)CCC(C)(C)[C@@H]3[C@H](O)[C@H](OC(C)=O)[C@]2(C)O1	ERK AVP block inconclusive, CRE Fsk mod inconclusive (no result: Imprint erasure)
O=c1cc(-c2ccc(O)c(O)c2)oc2ccccc12	ERK AVP block 7.94µM (no result: IkB sig inh, CRE Fsk mod)
O=c1cc(-c2ccccc2)oc2ccccc12	none
C/C=C\C1=C(CO)C(=O)C2O[C@]2(CC=C(C)C)C1=O (stereo partly drawn)	none (no result: Imprint erasure, IkB sig inh, CRE Fsk mod)
COC(=O)[C@](C)(N)Cc1ccc(O)cc1	none (no result: Imprint erasure)
